Results with a measured potency or affinity are listed apart.
test system: Cryptococcus neoformans; conditions: Concentration 20 uM; ASSAY_TEST Inhibition of Fungal Growth; detection method Resazurin; Absorption (OD600-OD570); plate type 384well; NBS; CORNING #3640

First: CCC1=C[C@H]2CN(C1)Cc1c([nH]c3ccccc13)[C@@](C(=O)OC)(c1cc3c(cc1OC)N(C)[C@H]1[C@@](O)(C(=O)OC)[C@H](OC(C)=O)[C@]4(CC)C=CCN5CC[C@]31[C@@H]54)C2.O=C(O)C(O)C(O)C(=O)O.O=C(O)C(O)C(O)C(=O)O
Second: Cc1ccc(O)c([C@H](CCN(C(C)C)C(C)C)c2ccccc2)c1.O=C(O)C(O)C(O)C(=O)O [TOLTERODINE TARTRATE]
The Inhibition of the first is lower: -7.91% for the first, -7.64% for the second.

First: Cl.O.O=C1N(c2ccccc2)c2ccccc2C1(Cc1ccncc1)Cc1ccncc1
Second: CC(CCc1ccccc1)NCC(O)c1ccc(O)c(C(N)=O)c1.Cl (stereo not drawn) [LABETALOL HYDROCHLORIDE]
The Inhibition of the first is higher: -6.67% for the first, -9.04% for the second.

Compared with `CC1=C(C(=O)O)N2C(=O)[C@@H](NC(=O)[C@H](N)c3ccccc3)[C@H]2SC1.O` [CEPHALEXIN], `CN1CCC(=C2c3ccccc3CC(=O)c3sccc32)CC1.O=C(O)/C=C/C(=O)O` [KETOTIFEN FUMARATE] is lower in Inhibition: 4.2% for the first, -3.16% for the second.

Compared with `CO[C@H]1O[C@@H]2O[C@@]3(C)CC[C@H]4[C@H](C)CC[C@@H]([C@H]1C)[C@@]24OO3`, `C#C[C@]1(O)CC[C@H]2[C@@H]3[C@H](C)CC4=C(CCC(=O)C4)[C@H]3CC[C@@]21C` [TIBOLONE] is lower in Inhibition: 6.04% for the first, -2.16% for the second.

First: COc1cc(C(=O)NC2CCCNC2)cc(OC)c1OC (stereo not drawn) [TROXIPIDE]
Second: COc1cc2c(cc1OC)C(=O)C(CC1CCN(Cc3ccccc3)CC1)C2.Cl (stereo not drawn) [DONEPEZIL HYDROCHLORIDE]
The Inhibition of the first is higher: 0.51% for the first, -7.79% for the second.

First: CN(C)CC[C@@H](c1ccc(Br)cc1)c1ccccn1.O=C(O)/C=C\C(=O)O [DEXBROMPHENIRAMINE MALEATE]
Second: CN(C)CCC(c1ccc(Cl)cc1)c1ccccn1.O=C(O)/C=C\C(=O)O (stereo not drawn) [CHLORPHENIRAMINE MALEATE]
The Inhibition of the first is lower: -3.8% for the first, 0.1% for the second.

Compared with `C[C@H](CS)C(=O)N1CCC[C@H]1C(=O)O` [CAPTOPRIL], `C[C@]12CCC(=O)C=C1CC[C@@H]1[C@@H]2C(=O)C[C@@]2(C)[C@H]1CC[C@]2(O)C(=O)CO` [CORTISONE] is lower in Inhibition: 1.67% for the first, 0.81% for the second.

Going from `COc1ccccc1OCC(O)COC(N)=O` (stereo not drawn) [METHOCARBAMOL] to `O=C([O-])c1cc(=O)c2c(OCC(O)COc3cccc4oc(C(=O)[O-])cc(=O)c34)cccc2o1.[Na+].[Na+]` [CROMOLYN SODIUM], the Inhibition rises from -8.85% to 0.69%.

Compared with `Cl.O=C(NCC1CCCCN1)c1cc(OCC(F)(F)F)ccc1OCC(F)(F)F` (stereo not drawn), `COc1cc(C(=O)NS(=O)(=O)c2ccccc2C)ccc1Cc1cn(C)c2ccc(NC(=O)OC3CCCC3)cc12` [ZAFIRLUKAST] is higher in Inhibition: -9.22% for the first, 1.96% for the second.

Compared with `CN(Cc1cnc2nc(N)nc(N)c2n1)c1ccc(C(=O)N[C@@H](CCC(=O)O)C(=O)O)cc1.O`, `CN1CCN(C2=Nc3ccccc3Oc3ccc(Cl)cc32)CC1.O=C(O)CCC(=O)O` [LOXAPINE SUCCINATE] is higher in Inhibition: -1.89% for the first, -0.59% for the second.

Compared with `CC1=C(CC(=O)O)c2cc(F)ccc2/C1=C\c1ccc([S+](C)[O-])cc1` (stereo not drawn), `CN1CCN(c2nc3cc(C(F)(F)F)ccc3n3cccc23)CC1.O=C(O)/C=C\C(=O)O.O=C(O)/C=C\C(=O)O` is higher in Inhibition: -1.21% for the first, 2.72% for the second.

First: C#C[C@]1(O)CC[C@H]2[C@@H]3CCC4=CC(=O)CC[C@@H]4[C@H]3CC[C@@]21CC [LEVONORGESTREL]
Second: Cl.c1ccc2c(c1)CCCC2C1=NCCN1 (stereo not drawn) [TETRAHYDROZOLINE HYDROCHLORIDE]
The Inhibition of the first is higher: 2.67% for the first, -3.23% for the second.

Going from `CC(C)(C#N)c1cc(Cn2cncn2)cc(C(C)(C)C#N)c1` [ANASTROZOLE] to `COc1ccc(-c2oc3c(CC=C(C)C)c(O[C@@H]4O[C@H](CO)[C@@H](O)[C@H](O)[C@H]4O)cc(O)c3c(=O)c2O[C@@H]2O[C@@H](C)[C@H](O)[C@@H](O)[C@H]2O)cc1` [ICARIIN], the Inhibition rises from -3.6% to 0.11%.

Compared with `CC(C)NCC(O)COc1ccc(COCCOC(C)C)cc1.CC(C)NCC(O)COc1ccc(COCCOC(C)C)cc1.O=C(O)/C=C/C(=O)O` (stereo not drawn) [BISOPROLOL FUMARATE], `CCCN[C@H]1CCc2nc(N)sc2C1` [PRAMIPEXOLE] is higher in Inhibition: -4.67% for the first, -0.71% for the second.

— ChEMBL document CHEMBL4513141, “CO-ADD screening of NIH (USA) - Clinical Collection” (2021)
